Several values for one entry are separate records, joined by “and”; a condition that tells them apart may be missing. Equal values may be shown once. Records with an inconclusive call do not appear. Activity calls are given as the source filed them. Calls come from the whole dose curve; as a rule, active = well fitted inhibition curve with a large enough effect; inconclusive = small, poorly fitted or top-dose-only effect; inactive = flat fitted curve, though single readings scatter.
Tests used:
CRL-7250 = normal cell line; assay: Cytotoxic Profiling of Annotated Libraries Using Quantitative High-Throughput Screening (AID 1296008); details: Five cell lines viability, CellTiter-Glo ATP luminescence, 48-72 h; max response: active compounds read low; note: potency is the fitted concentration of half-maximal effect; for max response: % is set by controls: 0 for no effect and ±100 for the full control effect
How it was run: (§1)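 Cells exposed to compounds for 48 or 72 hr at 37 degrees Celsius. Viability read as ATP-coupled luminescence with CellTiter-Glo after 10 min at room temperature.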

HEK293 = assay: as above; details: Five cell lines viability, CellTiter-Glo ATP luminescence, 48-72 h; max response: active compounds read low
How it was run: as §1

HaCat [1] = assay: as above; details: Five cell lines viability, CellTiter-Glo ATP luminescence, 48-72 h; max response: active compounds read low
How it was run: as §1

KB-3-1 = assay: as above; details: Five cell lines viability, CellTiter-Glo ATP luminescence, 48-72 h; max response: active compounds read low
How it was run: as §1

NIH3T3 = assay: as above; details: Five cell lines viability, CellTiter-Glo ATP luminescence, 48-72 h; max response: active compounds read low
How it was run: as §1

HACAT [2] = assay: qHTS assay to identify novel small-molecules to repurpose for Merkel cell carcinoma treatment (AID 1296009); details: MCC and control cell lines, CellTiter-Glo viability, 72 h; at 44.8 µM (top of the series) unless noted
How it was run: (§2)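 CellTiter-Glo luminescence after 72 hr compound exposure at 37 degree celsius gave cell viability. Libraries NPC and MIPE were run as 8- and 11-point dose responses; RLUs normalized to DMSO (negative) and no-cell (cytotoxicity) controls.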

HEK293T = assay: as above; details: MCC and control cell lines, CellTiter-Glo viability, 72 h; at 44.8 µM (top of the series) unless noted
How it was run: as §2
Note: nearly all actives have a fitted effect of over 60% in size.

Nc1ncnc2c1ncn2[C@@H]1O[C@H](CO)[C@@H](O)[C@@H]1O
inactive: outcome (CRL-7250) | max response (HEK293) -0.764% | outcome (HaCat [1]) | outcome (KB-3-1) | max response (NIH3T3) 3.26% | outcome (HACAT [2])

OC[C@H]1O[C@@H](Oc2ccc(O)cc2)[C@H](O)[C@@H](O)[C@H]1O
inactive: max response (CRL-7250) -2.9% | max response (HEK293) 3.31% | outcome (HaCat [1]) | outcome (KB-3-1) | outcome (NIH3T3) | outcome (HACAT [2])

CCc1cccc(CC)c1NC(=O)N1Cc2[nH]nc(NC(=O)c3ccc(N4CCN(C)CC4)cc3)c2C1
active: Potency (CRL-7250) 16.6 µM and 10.3 µM | Potency (HEK293) 8.2 µM | Potency (HaCat [1]) 26.4 µM and 18.4 µM | Potency (KB-3-1) 7.43 µM and 4.61 µM | Potency (NIH3T3) 13.2 µM

CCOC(=O)[C@H](CCc1ccccc1)N[C@@H](C)C(=O)N1CCCC1C(=O)O (some centres not stated)
inactive: max response (CRL-7250) 3.69% | outcome (HEK293) | outcome (HaCat [1]) | max response (KB-3-1) 2.47% | outcome (NIH3T3) | outcome (HACAT [2]) | outcome (HEK293T)

CCC[C@@H](NC(=O)[C@@H]1[C@H]2CCC[C@@H]2CN1C(=O)[C@@H](NC(=O)[C@@H](NC(=O)c1cnccn1)C1CCCCC1)C(C)(C)C)C(=O)C(=O)NC1CC1
inactive: outcome (CRL-7250) | max response (HEK293) -0.244% | outcome (HaCat [1]) | outcome (KB-3-1) | outcome (NIH3T3) | outcome (HACAT [2])

CCC(c1ccc(O)cc1)C(CC)c1ccc(O)cc1 (configuration not stated)
inactive: outcome (CRL-7250) | max response (HEK293) -1.04% | outcome (HaCat [1]) | max response (KB-3-1) 9.65% | outcome (NIH3T3) | outcome (HACAT [2])

O=c1cc(-c2ccc(O)c(O)c2)oc2cc(O)cc(O)c12
inactive: max response (CRL-7250) 4.28% | outcome (HEK293) | outcome (HaCat [1]) | outcome (KB-3-1) | max response (NIH3T3) 3.33% | outcome (HACAT [2]) | outcome (HEK293T)

C[C@H](CCC(=O)O)[C@H]1CC[C@H]2[C@H]3[C@@H](CC[C@]12C)[C@@]1(C)CC[C@@H](O)C[C@H]1C[C@@H]3O
inactive: max response (CRL-7250) -2.21% | outcome (HEK293) | outcome (HaCat [1]) | max response (KB-3-1) 0.163% | max response (NIH3T3) -1.17% | outcome (HACAT [2]) | outcome (HEK293T)

NC(N)=Nc1nc(CSCCC(N)=NS(N)(=O)=O)cs1
inactive: max response (CRL-7250) -0.357% | max response (HEK293) -1.73% | outcome (HaCat [1]) | max response (KB-3-1) 6.28% | outcome (NIH3T3) | outcome (HACAT [2])

CCC(=O)NCC[C@@H]1CCc2ccc3c(c21)CCO3
inactive: max response (CRL-7250) -4.42% | max response (HEK293) -0.876% | outcome (HaCat [1]) | max response (KB-3-1) -2.73% | outcome (NIH3T3) | outcome (HACAT [2])

C=CC[N+]1([C@H]2C[C@H]3[C@@H]4CC[C@H]5C[C@H](O)[C@@H](N6CCOCC6)C[C@]5(C)[C@@H]4CC[C@]3(C)[C@H]2OC(C)=O)CCCC1
inactive: outcome (CRL-7250) | max response (HEK293) -1.88% | outcome (HaCat [1]) | max response (KB-3-1) 8.47% | max response (NIH3T3) 4.84% | outcome (HACAT [2])

CC[C@H](NC(=O)[C@H](C)NC)C(=O)N1C[C@@H](O)C[C@H]1Cc1c(-c2[nH]c3cc(F)ccc3c2C[C@H]2C[C@H](O)CN2C(=O)[C@H](CC)NC(=O)[C@H](C)NC)[nH]c2cc(F)ccc12
inactive: outcome (CRL-7250) | max response (HEK293) 1% | outcome (HaCat [1]) | outcome (KB-3-1) | outcome (NIH3T3) | outcome (HACAT [2])

O=C(CC12CC3CC(CC(C3)C1)C2)Nc1cccc2nc(NCCNCCO)ccc12
inactive: max response (CRL-7250) -13.8% and 3.99% | max response (HEK293) -37.5% | outcome (HaCat [1]) | max response (KB-3-1) -12.7% | outcome (NIH3T3) | outcome (HACAT [2])

CN[C@@H]1[C@@H](O)[C@@H](O[C@@H]2[C@@H](O)[C@H](O[C@H]3O[C@H](CN)[C@@H](O)[C@H](O)[C@@H]3O)[C@@H](N)C[C@@H]2NC(=O)[C@@H](O)CN)OC[C@]1(C)O
inactive: outcome (CRL-7250) | max response (HEK293) 3.66% | outcome (HaCat [1]) | max response (KB-3-1) 1.73% | outcome (NIH3T3) | outcome (HACAT [2])

O=C(NC[C@H](O)CO)c1ccncc1Nc1ccc(I)cc1F
active: Potency (CRL-7250) 16.6 µM | Potency (NIH3T3) 8.33 µM
inactive: max response (HEK293) -10.7% | outcome (KB-3-1)

O=C1NC(=O)C(=Cc2ccc(-c3ccc(F)cc3O)o2)S1
inactive: max response (CRL-7250) -7.89% | max response (HEK293) -12.7% | max response (HaCat [1]) -35.3% | max response (NIH3T3) -4.39%

CC[C@H](CC#N)OC(=O)N[C@@H](C)c1cccc(NC(=O)Nc2ccc(-c3cnco3)c(OC)c2)c1
active: Potency (CRL-7250) 1.66 µM and 1.03 µM | Potency (HEK293) 0.418 µM | Potency (KB-3-1) 1.32 µM and 1.64 µM | Potency (NIH3T3) 1.18 µM and 1.3 µM

O=C(O)C1=CO[C@@H](O[C@@H]2O[C@H](CO)[C@H](O)[C@H](O)[C@H]2O)[C@@H]2C(CO)=CC[C@H]12
inactive: max response (CRL-7250) 1.58% | outcome (HEK293) | max response (HaCat [1]) -0.469% | max response (KB-3-1) 7.89% | max response (NIH3T3) -17.7% | outcome (HEK293T)

COc1c(C)cnc(Cn2cnc3c(Cl)nc(N)nc32)c1C
active: Potency (CRL-7250) 0.935 µM | Potency (HEK293) 0.132 µM | Potency (HaCat [1]) 296 nM | Potency (NIH3T3) 0.526 µM

C[C@@H](N)c1ccc(C(=O)Nc2ccnc3[nH]ccc23)cc1
inactive: max response (CRL-7250) -24.2%
active: Potency (HEK293) 23.1 µM | Potency (HaCat [1]) 18400 nM | Potency (NIH3T3) 23.5 µM and 16.4 µM

— PubChem BioAssay (NCATS)
